Assay [1] is described as follows: qHTS assay to identify small molecule agonists of the endoplasmic reticulum stress response signaling pathway - cell viability counter screen (AID 1159517; calls by dose curve; note: nearly all actives have a fitted effect of over 50% in size; note: potency is the fitted concentration of half-maximal effect). Summed up: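 Cytotoxicity of test compounds toward ESRE-bla HeLa cells was assessed after 5 hr exposure. The luminescent CellTiter-Glo signal was measured 30 min after reagent addition.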
In general terms: In qHTS, concentration-response curves come from the screen itself.

Assay [2] is described as follows: qHTS assay to identify small molecule antagonists of the retinoid-related orphan receptor gamma (ROR-gamma) signaling pathway - cell viability counter screen (AID 1159520). Note: nearly all actives have a fitted effect of over 50% in size. Note: potency is the fitted concentration of half-maximal effect. Summed up: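 Tet-on ROR gamma CHO cells (1,000/well) were plated 4 hr, given compounds in DMSO for 2 hr at 37 C, then induced with 1 uM final doxycycline for 16 hr. Viability was read as ATP by CellTiter-Glo luminescence after 30 min.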

Assay [3] concerns the target Nuclear receptor ROR-gamma (Homo sapiens) (UniProt P51449). The assay is described as follows: qHTS assay to identify small molecule antagonists of the retinoid-related orphan receptor gamma (ROR-gamma) signaling pathway (AID 1159521; note: nearly all actives have a fitted effect of over 50% in size; note: potency is the fitted concentration of half-maximal effect). The method, boiled down: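 Screening format: cell-based luciferase reporter in CHO cells with doxycycline-inducible RORγ. Compound pre-exposure lasts 2 h, doxycycline is 1 uM final, induction runs 16 h at 37 C, and ONE-Glo luminescence is read.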

Assay [4] can be described thus: qHTS assay to identify small molecule antagonists of the retinoid acid receptor (RAR) signaling pathway - cell viability counter screen (AID 1159551). Note: nearly all actives have a fitted effect of over 35% in size. Note: potency is the fitted concentration of half-maximal effect. The method, boiled down: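 Measured by luminescent ATP detection, viability reflects C3RL4 cells treated 6 h at 37 C with test chemicals in the presence of 1 uM (final) retinol.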
Assay [5] in a line: qHTS assay to identify small molecule antagonists of the estrogen related receptor (ERR) signaling pathway from Tox21 library - cell viability counter screen (AID 1224834). Note: nearly all actives have a fitted effect of over 30% in size. Note: potency is the fitted concentration of half-maximal effect. The method, boiled down:
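Seeded ERR cells were rested 6 h at 37 C/5% CO2 before compounds, positive and negative controls or DMSO were added. Incubation continued for 17.5 h, and viability was then quantified by CellTiter-Fluor fluorescence.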

Assay [6] is described as follows: qHTS assay to identify small molecule agonists of the vitamin D receptor (VDR) signaling pathway - cell viability counter screen (AID 743224). Note: nearly all actives have a fitted effect of over 50% in size. Note: potency is the fitted concentration of half-maximal effect. Summed up:
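Counter screen for cytotoxicity: VDR-bla cells at 2,000 cells/well, 16 h compound exposure, then CellTiter-Glo luminescence after the beta-lactamase measurement.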

Assay [7] in a line: qHTS assay to identify small molecule agonists of the AP-1 signaling pathway - cell viability counter screen (AID 1159525; calls by dose curve; note: nearly all actives have a fitted effect of over 55% in size; note: potency is the fitted concentration of half-maximal effect). The method, boiled down: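 Each titration point was normalised to DMSO and tetra n-octyl ammonium bromide controls. The read was Cell Titer Glo luminescence after 30 min at RT, following 5 h compound exposure of ME-180 AP-1-bla cells at 37 °C.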
The nature of assay [8]: qHTS assay to identify small molecule antagonists of the retinoic acid receptor (RAR) signaling pathway (AID 1159552; note: nearly all actives have a fitted effect of over 50% in size; note: potency is the fitted concentration of half-maximal effect). The method, boiled down: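 Using a RARE-driven luciferase construct in C3RL4 cells, retinol at 1 uM final provided the agonist stimulus while compounds were co-applied. After 6 hours at 37 C, luminescence was recorded to flag inhibitors of retinol signaling.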

Assay [9] can be described thus: qHTS assay to identify small molecule antagonists of the vitamin D receptor (VDR) signaling pathway - cell viability counter screen (AID 743225). Note: nearly all actives have a fitted effect of over 50% in size. Note: potency is the fitted concentration of half-maximal effect. The method, boiled down:
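In this counter screen, VDR-bla HEK 293T cells receive test compound plus 3 nM final calcitriol for 16 h at 37C. Room-temperature steps of 2 h with the beta-lactamase substrate, then 30 min with CellTiter-Glo, precede the luminescence read.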

Assay [10] can be described thus: qHTS assay to identify small molecule agonists of the RXR signaling pathway - cell viability counter screen (AID 1159529). Note: nearly all actives have a fitted effect of over 50% in size. Note: potency is the fitted concentration of half-maximal effect. The method, boiled down: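 Viability read-out for the RXR-alpha agonist qHTS: luminescent CellTiter-Glo signal after 30 min at RT. HEK 293T bla reporter cells, 2% charcoal-stripped FBS, 16 hr compound incubation; tetraoctyl ammonium bromide as cytotoxic control.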

Assay [11] can be described thus: qHTS assay to identify small molecule antagonists of the estrogen related receptor (ERR) signaling pathway - cell viability counter screen (AID 1224818). Note: potency is the fitted concentration of half-maximal effect. Summed up: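 Compounds dissolved in DMSO were applied to ERR cells seeded at 2,000 per well 6 h earlier. Cell viability followed 17.5 h later via 30-min CellTiter-Fluor fluorescence.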
Assay [12] is described as follows: qHTS assay to identify small molecule agonists of the retinoic acid receptor (RAR) signaling pathway (AID 1159553). Summed up: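 6 hr compound exposure (DMSO vehicle) of overnight-plated C3RL4 RARE-luc cells at 37 C; luminescence quantified after 30 min RT with luciferase reagent.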
Assay [13] is described as follows: qHTS assay to identify small molecule agonists of the AP-1 signaling pathway (AID 1159526; calls by dose curve).
Assay [14] is described as follows: qHTS assay to identify small molecule antagonists of the estrogen related receptor (ERR) signaling pathway (AID 1224819). Summed up:
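Compounds dissolved in DMSO were pin-transferred onto ERR cells that had been plated 6 h earlier, and cells were then incubated 18 h at 37 C; signal was luciferase luminescence via One-Glo.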

Assay [15] in a line: qHTS assay to identify small molecule agonists of the estrogen related receptor (ERR) signaling pathway (AID 1224820). Summed up:
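Luminescence readout (One-Glo, 30 min RT) from NTP-supplied ERR cell line exposed to compounds for 18 h at 37 C. Cells seeded 2,000 per well and pre-incubated 6 h before pin-tool compound transfer.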

Assay [16] is described as follows: qHTS assay to identify small molecule agonists of the estrogen related receptor signaling pathway with the pleiotropic PPARgamma coactivator (PGC) (AID 1224823). Summed up: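 Luminescence readout (One-Glo, 30 min RT) from PGC/ERR cell line treated 18 h at 37 C with pin-tool-delivered DMSO compound solutions; cells plated 6 h before dosing. Quantitative HTS format.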

Assay [17] deals with estrogen-related receptor alpha (ERRalpha) with PGC-1alpha coactivator, human. The assay is described as follows: qHTS assay to identify small molecule antagonists of the estrogen related receptor signaling pathway with the pleiotropic PPARgamma coactivator (PGC) (AID 1224821; calls by dose curve). Summed up:
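PGC/ERR reporter cells; 6 h pre-incubation 37 C/5% CO2; pin-tool compound in DMSO, 18 h 37 C; One-Glo added, 30 min RT; luminescence read. qHTS antagonist mode.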

Assay [18] is described as follows: qHTS assay to identify small molecule antagonists of the estrogen related receptor signaling pathway with the pleiotropic PPARgamma coactivator (PGC) cell viability counter screen (AID 1224822; note: series mostly up to about 46 µM). Summed up: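 Counter screen for cell viability: PGC/ERR cells, 6 h pre-incubation after plating, 17.5 h compound exposure at 37 C, fluorescence from CellTiter-Fluor after 30 min.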

Several values for one entry are separate records, joined by “and”; a condition that tells them apart may be missing. Identical values can stand only once. Inconclusive results are not listed. Some structures have more than one record in an assay (separate samples or runs), and their calls can disagree. Activity calls are given as the source filed them. Unless noted, calls come from the whole dose curve; as a rule, active = well fitted curve in the direction sought with a large enough effect in the repeat runs; inconclusive = weak or mixed curves; inactive = no such curve, though single readings can be large; an effect the other way counts as inactive or inconclusive.

For the molecule `C[C@@]12C(=O)OC(=O)[C@]1(C)C1CCC2O1`, the Potency result in assay [1] is “inactive”. The Potency in assay [2] is 4.22 µM (active); in assay [3], 4.22 µM (active); in assay [4], 8.41 µM (active); in assay [5], 6.68 µM (active).

On to `Nc1ccc2cc3ccc(N)cc3nc2c1`, for which the Potency is 24.5 µM (active) and inactive in [6]; 26.6 µM (active) in assay [2]; 4.33 µM (active) and 16.8 µM (active) in [8]. The Potency entry in [1], in assay [3] and in assay [7] was “inactive” each time.

For `Clc1ccc(C(c2ccccc2Cl)C(Cl)Cl)cc1` (centres undefined), the Potency was 49 µM (active) and inactive in assay [6]; 49 µM (active) in assay [1]; 34.7 µM (active) and 23.9 µM (active) in [10]; 54.5 µM (active) in [8]. Besides, the Potency entry in assay [9], in [2], in assay [3], in assay [4], in assay [11] and in [5] was “inactive” each time.

On to `CCCCCCCCCCCCCC[n+]1ccccc1`, for which the Potency in assay [6] is 24.5 µM (active); in assay [1], 17.4 µM (active); in [2] it was 61.1 µM (active); in assay [3] it was 4.86 µM (active); in assay [7], 49 µM (active); in [10], 12.3 µM (active). In assay [5], the Potency was 27.3 µM (active).

Consider `CCN=C1C=CC(=C(c2ccc(N(CC)CC)cc2)c2ccc(N(CC)CC)cc2)c2ccccc21`, for which the Potency in assay [6] is 4.87 µM (active); in assay [9], 19.4 µM (active); in [1], 38.7 µM (active); in assay [2] it was 6.82 µM (active); in assay [3], 2.71 µM (active); in [7] it was 38.7 µM (active). Moreover, the values for the Potency in assay [4], in [8] and in assay [5] were 24.2 µM (active), 4.83 µM (active) and 8.58 µM (active), respectively.

For the molecule `COC(=O)NCCC[Si](OC)(OC)OC`, the Potency was 49 µM (active) in assay [6] and 54.5 µM (active) in assay [3]. Also, the Potency result in assay [9], in assay [1], in [2], in assay [7], in assay [4] and in [5] was “inactive” in each case.

Consider `COc1cc(C(=O)NS(=O)(=O)c2ccccc2C)ccc1Cc1cn(C)c2ccc(NC(=O)OC3CCCC3)cc12`, for which the Potency result in assay [6], in assay [9], in assay [1], in assay [2], in assay [3] and in assay [10] was “inactive” each time. For the same molecule, the Potency entry in assay [4], in [8], in assay [12] and in assay [5] was “inactive” each time.

For `CCC(C)c1cc([N+](=O)[O-])cc([N+](=O)[O-])c1OC(=O)OC(C)C` (centres undefined), the Potency is 54.9 µM (active) in [6]; 34.7 µM (active) in assay [9]; 34.7 µM (active) in assay [1]; 61.1 µM (active) in [2]; 19.3 µM (active) in [3]; 34.4 µM (active) in assay [8]. The Potency in [5] was 24.3 µM (active). Besides, the Potency entry in assay [12] was “inactive”.

In the case of `CC=O`, the Potency in [6] is 22.9 µM (active); in assay [9] it was 57.5 µM (active); in assay [1] it was 16.2 µM (active); in assay [2], 63.9 µM (active); in assay [3] it was 2.02 µM (active); in [8], 25.5 µM (active). Moreover, in assay [5], the Potency was 28.6 µM (active).

Consider `CCCCCCCCCC(=O)N(C)C`, for which the Potency entry in assay [6], in [9], in assay [1], in assay [2], in assay [3] and in assay [7] was “inactive” throughout. For the same molecule, the Potency entry in assay [13], in [10], in assay [4] and in assay [8] was “inactive” throughout.

For the molecule `Cc1cc2c(C(C)C)c(O)c(O)c(C=O)c2c(O)c1-c1c(C)cc2c(C(C)C)c(O)c(O)c(C=O)c2c1O`, the Potency in assay [6] is 11.9 µM (active); in assay [1] it was 10.7 µM (active); in assay [2] it was 26.6 µM (active); in assay [3] it was 10.6 µM (active); in assay [10], 21.3 µM (active); in [11], 10.2 µM (active). Further, the Potency in assay [14] is 2.76 µM (active); in [5], 13.3 µM (active). In addition, the Potency entry in [7], in assay [4], in assay [8] and in [12] was “inactive” in each case. In addition, the outcome in assay [15] and in assay [16] was inactive.

As for `N#CSCSc1nc2ccccc2s1`, the Potency was 12.3 µM (active) in assay [6]; 15.5 µM (active) in assay [9]; 12.3 µM (active) in [1]; 4.33 µM (active) in assay [2]; 13.7 µM (active) in assay [3]; 43.6 µM (active) in assay [7]. For the same molecule, the Potency in assay [4] is 61.1 µM (active); in [8] it was 17.2 µM (active); in assay [5], 61.1 µM (active).

As to `O=C(NO)c1ccccc1`, the Potency entry in assay [6], in assay [1], in assay [2], in [3], in assay [7] and in [4] was “inactive” each time. The Potency result in assay [8], in assay [12], in assay [11] and in assay [18] was “inactive” in each case. Further, the call in [15], in assay [17] and in [16] was inactive.

For the molecule `CSc1ccc2c(c1)N(CCC1CCCCN1C)c1ccccc1S2` (centres undefined), the Potency entry in [6] is “inactive and 26.6 µM (active)”; in [9], 24.4 µM (active) and 23.9 µM (active); in [1], 43.5 µM (active); in [2] it was 48.4 µM (active) and inactive; in assay [3], 27.2 µM (active) and inactive; in [7], 43.5 µM (active) and inactive. Besides, the Potency was 19.4 µM (active) and 26.8 µM (active) in [10]; 60.9 µM (active) in assay [4]; 24.2 µM (active) and 29.8 µM (active) in [8]; 43.1 µM (active) and 33.5 µM (active) in [5]. Besides, the call in assay [15] was inactive.

On to `CC(C)(C)CC(C)(C)c1ccccc1O`, for which the Potency in assay [6] is 19.6 µM (active); in [1], 49.2 µM (active); in assay [2] it was 61.4 µM (active); in assay [3] it was 68.9 µM (active); in [10] it was 39.1 µM (active); in [4] it was 54.8 µM (active). Moreover, the Potency in [8] was 27.4 µM (active).

Values taken from PubChem BioAssay (Tox21).
